Screens (PubChem BioAssay)
POLI inh: inhibitors of human DNA polymerase iota; Pol iota fluorescent replication assay, 10 min; Potency, µM (highest dose often 115 µM), for inactives: at the top dose activity, negative = inhibition, hits mostly inhibitors; 1% of 390,000 active; AID 588590; Q9UNA4; also: potency is read from the fitted curve at half-maximal effect
Target sequence (Q9UNA4 whole entry, looked up): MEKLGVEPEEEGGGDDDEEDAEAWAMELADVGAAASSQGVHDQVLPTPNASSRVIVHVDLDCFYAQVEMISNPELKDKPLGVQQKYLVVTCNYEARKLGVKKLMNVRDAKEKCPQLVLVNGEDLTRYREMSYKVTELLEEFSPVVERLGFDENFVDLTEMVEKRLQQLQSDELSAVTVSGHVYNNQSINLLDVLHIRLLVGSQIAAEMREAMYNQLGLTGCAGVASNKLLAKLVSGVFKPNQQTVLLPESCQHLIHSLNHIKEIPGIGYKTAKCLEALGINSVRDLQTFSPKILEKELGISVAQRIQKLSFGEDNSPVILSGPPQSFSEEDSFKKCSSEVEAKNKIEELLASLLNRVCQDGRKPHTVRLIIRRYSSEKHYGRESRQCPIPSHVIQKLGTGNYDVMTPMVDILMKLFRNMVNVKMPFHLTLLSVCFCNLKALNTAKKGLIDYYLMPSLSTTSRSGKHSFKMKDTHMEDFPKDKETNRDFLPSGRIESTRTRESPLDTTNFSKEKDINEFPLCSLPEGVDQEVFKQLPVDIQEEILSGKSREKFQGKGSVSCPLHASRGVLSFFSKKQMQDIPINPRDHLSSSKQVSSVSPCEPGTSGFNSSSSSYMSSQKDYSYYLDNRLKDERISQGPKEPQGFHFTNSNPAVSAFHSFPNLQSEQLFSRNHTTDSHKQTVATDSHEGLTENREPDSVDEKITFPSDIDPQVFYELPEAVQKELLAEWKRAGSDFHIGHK
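Fluorescent replication assay read twice, at 0 min and 10 min after adding 50 nM (final) substrate. Enzyme (10 nM) and compounds were first incubated 15 min at room temperature; enzyme-free buffer wells were negative controls.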
PI5P4Ka inh: inhibitors of human PI5P4K alpha; P48426; PI5P4Kalpha enzyme, ADP-Glo luminescence, 60 min; hits give low values; max response, %; 1.2% of 330,000 active; active = max response of -50% or lower; inconclusive = between -30% and -50%; inactive = -30% or higher; also: value at the top dose of about 77 µM; % is scaled to controls: 0 for no effect and ±100 for the full control effect
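Controls without substrate or without enzyme flank wells where PI5P4Kalpha converts substrate using 5 microM ATP (final). Incubation lasts 60 minutes at room temperature; ADP formed is read by ADP-Glo luminescence.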
WRN helicase inh: blocks human WRN helicase; Q14191; AID 651768; 0.46% of 360,000 active; Potency, µM (doses to about 114 µM), for the others: at the top dose activity change, negative = inhibition, most hits filed as inhibitors; WRN helicase unwinding, fluorescent forked duplex, kinetic; also: potency is read from the fitted curve at half-maximal effect; % is scaled to controls: 0 for no effect and ±100 for the full control effect; nearly all actives have a fitted effect of over 55% in size
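Enzyme (20 nM final) and test compound sit together 15 min at room temperature before substrate addition. Substrate is a single-forked duplex oligonucleotide (100 nM) labelled with fluorophore and quencher, with 2 mM ATP; helicase unwinding raises red fluorescence, read kinetically.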
POLB inh: blocks human DNA polymerase beta activity | Pol beta primer extension/strand displacement, fluorescence kinetic | Potency, µM (highest dose often 114 µM), for the others: at the top dose activity change, negative = inhibition, most hits filed as inhibitors | 1.3% of 340,000 active | AID 485314; also: potency is read from the fitted curve at half-maximal effect; % is scaled to controls: 0 for no effect and ±100 for the full control effect
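Homogeneous kinetic assay of primer extension and strand displacement by 10 nM Pol beta, preincubated 15 min at room temperature with compound before 50 nM substrate (final) was added. Read at 0 and 10 min; four-parameter Hill fit.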
POLH inh: inhibitors of human DNA polymerase eta; Q9Y253; 1.2% of 390,000 active; recombinant Pol eta, fluorescent DNA replication assay; Potency, µM (titrated, usually from 114 µM), without a hit: at the highest dose activity change, negative = inhibition, usual class: inhibitors; also: potency is read from the fitted curve at half-maximal effect; % is scaled to controls: 0 for no effect and ±100 for the full control effect
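Pol eta (10 nM) was preincubated with compounds for 15 min at room temperature, after which fluorescent replication substrate (50 nM final) was added to start the reaction. Fluorescence was read kinetically at 0 and 10 min.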
Pol kappa inh: inhibitors of human DNA polymerase kappa; Q9UBT6; AID 588579; 0.53% of 400,000 active; Potency, µM (doses to about 107 µM), inactives show at the highest dose activity, negative = inhibition, most hits filed as inhibitors; purified Pol kappa, fluorescent DNA synthesis assay, 10 min; also: potency is read from the fitted curve at half-maximal effect; % is scaled to controls: 0 for no effect and ±100 for the full control effect
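50 nM final substrate added after 15 min RT preincubation of 10 nM Pol kappa with compound; fluorescence read at 0 and 10 min.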
* = called active by the depositor; ? = inconclusive; . = no result shown; [ ] = remark or other dose. The list is not random: actives were taken first. Their share in the collection is about 2.8%. Unless noted, calls follow the shape of the dose curve; as a rule, active = well fitted curve in the direction sought with a large enough effect; inconclusive = small, poorly fitted or top-dose-only effect, or another doubt; inactive = no such curve, though single readings can be large; an effect the other way counts as inactive or inconclusive.

SMILES	POLI inh	PI5P4Ka inh	WRN helicase inh	POLB inh	POLH inh	Pol kappa inh
Oc1cc(CNC2CCCCC2)c(O)cc1CNC1CCCCC1	?	-53*	-13%	.	?	79µM*
Cc1onc(-c2c(F)cccc2Cl)c1C(=O)NCc1ccco1	-12%	1	3%	-2%	-6%	-1%
Cc1ccc(-c2c3c([nH]c(=S)c2C#N)CCCC3)o1	?	.	45µM*	?	?	-28%
COc1ccc(/C=C2\C=Cc3ccccc32)cc1OC	-8%	.	.	.	.	-24%
Nc1ccc2nc(-c3ccc(-c4nc5ccc(N)cc5[nH]4)cc3)[nH]c2c1	?	-24	-27%[11.6 µM]	-15%	-19%	50µM*
Fc1ccc(-c2nnc(Cc3nnc(-c4ccc(F)cc4)o3)o2)cc1	-5%[58.9 µM]	.	-5%	40µM*	3%	-16%
CCCCCCCCCCC1=C(C)C(=O)C(OC)=C(OC)C1=O	.	.	.	.	.	-14%[60.1 µM]
CCOCc1nnc(NC(=O)c2cc(OC)c(OC)c(OC)c2)s1	107%	2	-8%	-3%	-4%	-15%
Cc1noc(C)c1COc1ccc(C(=O)NCCc2ccccn2)cc1	21%	-3	8%	4%	-6%	10%
O=C(CSc1nnc(SCc2cccc3ccccc23)s1)N/N=C/c1c[nH]c2ccccc12	7%	-2	-10%	5%	-19%	1%
O=C(O)c1cc(N/N=C/c2ccc(OCc3ccccc3)cc2)ccc1Cl	107%	2	-14%	50µM*	-17%	-19%
CC1Cc2ccccc2N1S(=O)(=O)c1cccc(C(=O)N2CC(=O)Nc3ccccc32)c1 (stereo unspecified)	11%	-7	-5%	40µM*	-14%	-14%
CSc1nc(=S)c2[nH]c(=S)[nH]c2[nH]1	14µM*	-87*	50µM*	-1%	-14%	-26%
COc1cc2c(NC3CCN(C)CC3)nc(N3CCCN(C)CC3)nc2cc1OCCCC(C)C	-7%	.	.	.	.	-13%
C/C(=N\NC(=S)Nc1ccc(C(C)C)cc1)c1ccc2c(c1)OCO2	114%	2	-27%	21%	-6%	-2%
CCOc1ccc2nc(N3C(=O)/C(=C/c4ccccc4)NC3=S)sc2c1	-16%	-54*	-16%	0%[57.1 µM]	?	-2%
Oc1ccc(/C=N/Nc2nc(-c3cccnc3)nc3ccccc23)c(O)c1	?	-27	-31%	?	-3%	-10%
O=C(Nc1ccccc1)c1ccc2nc(-c3ccco3)c(-c3ccco3)nc2c1	40µM*	.	40µM*	20µM*	?	45µM*
Cc1ccnc2nc(C(=O)OCC(=O)N(CC(C)C)C3CCS(=O)(=O)C3)nn12 (stereo unspecified)	-3%	-4	12%	.	-15%	7%
O=C(NC1CCCCC1)C(c1ccc(C(F)(F)F)cc1)n1c(=O)c(-c2ccco2)nc2ccccc21 (stereo unspecified)	.	-75*	-8%	.	.	.
Cn1nnnc1SCc1nc2scc(-c3ccccc3)c2c(=O)[nH]1	11%	-19	-5%	31%	-21%	4%
Cc1ccccc1NC(=O)c1c(C)nn(-c2ccccc2)c1Cl	126%	3	2%	11%	-9%	-13%
CN(C(=O)c1cc2sccc2n1C)C1CCCCC1	-9%	.	6%	10%	-12%	-5%
CN(C)S(=O)(=O)c1ccc(C(=O)OCC(=O)NCc2ccco2)cc1	40%	-11	5%[57.1 µM]	89µM*	-1%	-10%
COc1ccc(C2C=C(c3ccccc3)Nc3nc(NC(=O)/C=C/c4ccc(Cl)cc4)nn32)cc1 (stereo unspecified)	22%	.	.	-1%	-24%	5%
O=C1NC(c2ccccc2Cl)=N/C1=C/c1ccco1	28µM*	?	-8%[11.6 µM]	?	-17%	?
C/C(Cl)=C/Cn1c(SCC(C)C)nc2c1c(=O)[nH]c(=O)n2C	22%	-7	-5%	37%	-21%	-4%
CCn1c(SCC(=O)N/N=C/C=C/c2ccco2)nnc1-c1ccc(OC)cc1	-10%	1	-14%	25µM*	-6%	-10%
COc1ccc(OC)c(-c2nnc3n2N=C(c2ccc(OC(F)F)c(OCC4CC4)c2)CS3)c1	?	.	.	.	-24%	-31%
CN(C)CCNC(=O)c1c(CSc2ccccc2)noc1C(=O)NCc1ccccc1	32%	0	-2%	6%	-16%	2%
